Measured values as given in PubChem BioAssay (EPA / NIEHS).
Active and inactive are the calls of the source. Rule for the calls: active = hit-call score of the fitted dose curve at least 0.9, where 1 is the maximum; inactive = score below 0.9.

Key:
[1] = target: Myc proto-oncogene protein (Homo sapiens) (UniProt P01106); test: ATG_Myc_CIS: Attagene CIS-FACTORIAL HepG2 Assay for human Myelocytomatosis (Myc) Proto-Oncogene Transcription Factor (AID 2282990); settings: HepG2, Attagene cis-reporter transcription factor activity; actives raise or lower the signal
Outline: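 HepG2, transient MRTU transfection (cis promoters, endogenous TFs); 24 h dosing; TriZol RNA → oligo(dT) RT → PCR → 6-FAM primer extension → HpaI cut → CE. Bidirectional fit vs DMSO.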

[2] = ATG_NF_kB_CIS: Attagene CIS-FACTORIAL HepG2 Assay for human Nuclear Factor Kappa B (NF-kB) (AID 2282991); settings: HepG2 Attagene cis-factorial NF-kB reporter mRNA; actives raise or lower the signal
Outline: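 Multiplexed cis-reporter assay in transiently transfected HepG2. 24 h treatment; RNA isolated, RT-PCR, labelled fragments resolved by CE. DMSO baseline.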

[3] = ATG_NRF2_ARE_CIS: Attagene CIS-FACTORIAL HepG2 Assay for human Nuclear Factor Erythroid 2 Related Factor 2 (NFR2) response to Antioxidant Response Elements (ARE) (AID 2282992); settings: HepG2 Attagene ARE/NRF2 reporter, transcription factor activity; actives raise or lower the signal;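 for AC50: reporter mRNA level measured by RT-PCR and capillary electrophoresis fluorescence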
Outline: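 HepG2 cells transiently transfected with multiplexed cis-element reporter constructs, 24 h after chemical dosing; reporter mRNA quantified by RT-PCR, fluorescent primer extension, HpaI digestion and capillary electrophoresis. Bidirectional fit relative to DMSO.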

[4] = ATG_Oct_MLP_CIS: Attagene CIS-FACTORIAL HepG2 Assay for human Octamer-Binding Transcription Factor (Oct) (AID 2282993); settings: HepG2 Attagene cis-factorial Oct reporter, mRNA; actives raise or lower the signal
Outline: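 Read-out: reporter mRNA via RT-PCR plus capillary electrophoresis of 6-FAM-labelled fragments. Transiently transfected HepG2, 24 h exposure, endogenous TF activity on cis elements. Gain or loss of signal fitted relative to DMSO.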

[5] = target: Cellular tumor antigen p53 (Homo sapiens) (UniProt P04637); test: ATG_p53_CIS: Attagene CIS-FACTORIAL HepG2 Assay for human p53 Transcription Factor (AID 2282994); settings: HepG2 p53 cis-element reporter, Attagene mRNA; actives raise or lower the signal
Outline: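 HepG2 cells transiently transfected with cis-regulated multiple reporter transcription units, dosed 24 h. Reporter mRNA measured by RT-PCR, 6-FAM primer extension, HpaI digestion and capillary electrophoresis; bidirectional fit relative to DMSO.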

[6] = BSK_3C_TissueFactor: BioMAP Diversity Plus: 3C Assay for Tissue Factor Biomarker Activity (AID 2282997); settings: BioMAP 3C HUVEC, tissue factor biomarker readout; actives raise or lower the signal
Outline: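 Dosing of human umbilical vein endothelial cells preceded a 24 h incubation. Tissue Factor was then read by ELISA, with increases and decreases both scored relative to DMSO controls.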

[7] = BSK_3C_uPAR: BioMAP Diversity Plus: 3C Assay for Urokinase-type plasminogen activator receptor (uPAR) Biomarker Activity (AID 2282998); settings: BioMAP 3C HUVEC, uPAR biomarker ELISA; actives raise or lower the signal
Outline: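 HUVEC primary cells; 24 h post-dose; uPAR by ELISA; gain or loss of signal fitted bidirectionally vs DMSO baseline.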

[8] = BSK_3C_VCAM1: BioMAP Diversity Plus: 3C Assay for Vascular cell adhesion molecule 1 (VCAM1) Biomarker Activity (AID 2282999); settings: BioMAP 3C HUVEC, VCAM1 ELISA, cytokine-stimulated; actives raise or lower the signal
Outline: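 Endothelial cells from human umbilical vein are treated with test chemical. At 24 h, VCAM-1 is measured by ELISA, and responses in either direction are fitted relative to DMSO.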

[9] = BSK_4H_Eotaxin3: BioMAP Diversity Plus: 4H Assay for Eotaxin 3 Biomarker Activity (AID 2283000); settings: primary human endothelial cells (HUVEC); actives raise or lower the signal;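 for outcome: CCL26 protein level quantified by ELISA in parallel with SRB cytotoxicity check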
Outline: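 Human umbilical vein endothelial cells (BSK_4H system) dosed with test chemical; Eotaxin-3 (CCL26) measured by ELISA 24 h after dosing. Bidirectional curve fitting relative to DMSO negative control as baseline.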

Chain of Myc proto-oncogene protein (Homo sapiens) (P01106 whole entry, looked up): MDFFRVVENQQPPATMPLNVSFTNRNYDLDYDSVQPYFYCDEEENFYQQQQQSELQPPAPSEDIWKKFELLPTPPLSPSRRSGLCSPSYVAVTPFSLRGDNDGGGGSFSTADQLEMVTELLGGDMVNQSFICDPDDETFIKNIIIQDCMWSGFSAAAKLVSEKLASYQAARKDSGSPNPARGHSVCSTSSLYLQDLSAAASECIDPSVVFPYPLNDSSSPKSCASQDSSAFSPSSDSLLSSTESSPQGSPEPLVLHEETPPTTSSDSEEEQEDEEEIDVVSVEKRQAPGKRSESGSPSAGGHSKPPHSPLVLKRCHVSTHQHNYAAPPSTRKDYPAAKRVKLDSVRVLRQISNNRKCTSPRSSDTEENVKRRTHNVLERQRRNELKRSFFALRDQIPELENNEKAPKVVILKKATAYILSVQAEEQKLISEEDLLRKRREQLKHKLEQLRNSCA
Chain of Cellular tumor antigen p53 (Homo sapiens) (P04637 whole entry, looked up): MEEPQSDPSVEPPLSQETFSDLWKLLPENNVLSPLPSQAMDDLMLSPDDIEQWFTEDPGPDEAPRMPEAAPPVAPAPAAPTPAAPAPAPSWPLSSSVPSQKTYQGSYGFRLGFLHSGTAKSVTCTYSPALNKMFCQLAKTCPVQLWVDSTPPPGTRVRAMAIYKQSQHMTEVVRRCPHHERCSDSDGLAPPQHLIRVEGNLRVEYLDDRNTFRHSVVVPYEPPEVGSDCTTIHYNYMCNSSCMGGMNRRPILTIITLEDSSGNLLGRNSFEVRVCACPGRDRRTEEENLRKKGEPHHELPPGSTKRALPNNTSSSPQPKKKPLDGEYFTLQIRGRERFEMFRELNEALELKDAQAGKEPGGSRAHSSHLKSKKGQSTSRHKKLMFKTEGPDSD

| SMILES | AC50 [1] | outcome [2] | AC50 [3] | outcome [4] | outcome [5] | outcome [6] | outcome [7] | AC50 [8] | AC50 [9] | outcome [1] | outcome [3] | outcome [8] | outcome [9] | AC50 [7] | AC50 [2] | AC50 [4] | AC50 [5] |
| --- | --- | --- | --- | --- | --- | --- | --- | --- | --- | --- | --- | --- | --- | --- | --- | --- | --- |
| CC1=C(/C=C/C(C)=C/C=C/C(C)=C/CO)C(C)(C)CCC1 | 139 µM (active) | inactive | 44.2 µM (active) | inactive | inactive | inactive | inactive | 33 µM (active) | 15.6 µM (active) | – | – | – | – | – | – | – | – |
| C[Si]1(C)O[Si](C)(C)O[Si](C)(C)O[Si](C)(C)O1 | – | inactive | – | inactive | inactive | inactive | inactive | – | – | inactive | inactive | inactive | inactive | – | – | – | – |
| O=C(O)CCCCC(=O)O | – | inactive | – | inactive | inactive | inactive | inactive | – | – | inactive | inactive | inactive | inactive | – | – | – | – |
| CC1(C)CC(N=C=O)CC(C)(CN=C=O)C1 (centres undefined) | – | inactive | – | inactive | inactive | inactive | inactive | – | – | inactive | inactive | inactive | inactive | – | – | – | – |
| Cc1nc(C)nc(N2C[C@@H](C)N(c3ccnc([C@@H](C)O)n3)[C@@H](C)C2)n1 | – | inactive | – | inactive | inactive | inactive | – | – | – | inactive | inactive | inactive | inactive | 12.9 µM (active) | – | – | – |
| c1cc(-c2ccncc2)ccn1 | – | inactive | – | inactive | inactive | inactive | inactive | – | – | inactive | inactive | inactive | inactive | – | – | – | – |
| CC1(C)NC(=O)NC1=O | – | inactive | – | inactive | inactive | inactive | inactive | – | – | inactive | inactive | inactive | inactive | – | – | – | – |
| NC(=O)Cn1c(=O)cc(CCN2CCN(c3nccc4sccc34)CC2)c2ccc(F)cc21 | – | inactive | 54.3 µM (active) | inactive | inactive | inactive | inactive | – | – | inactive | – | inactive | inactive | – | – | – | – |
| Nc1nc(N)c2nc(CNc3ccc(C(=O)N[C@@H](CCC(=O)O)C(=O)O)cc3)cnc2n1 | – | inactive | – | inactive | inactive | inactive | inactive | – | – | inactive | inactive | inactive | inactive | – | – | – | – |
| O=C(OCCCCCOC(=O)c1ccccc1)c1ccccc1 | – | inactive | – | inactive | inactive | inactive | inactive | – | – | inactive | inactive | inactive | inactive | – | – | – | – |
| COc1cccc2c1C(=O)c1c(O)c3c(c(O)c1C2=O)C[C@@](O)(C(=O)CO)C[C@@H]3O[C@H]1C[C@H](N)[C@H](O)[C@H](C)O1 | 2.48 µM (active) | – | 1.56 µM (active) | – | – | – | – | – | – | – | – | – | – | – | 0.653 µM (active) | 0.719 µM (active) | 2.24 µM (active) |
| Cc1cc(=O)[nH]c(=S)[nH]1 | – | inactive | – | inactive | inactive | inactive | inactive | – | – | inactive | inactive | inactive | inactive | – | – | – | – |
